Bioassay records as filed in PubChem.
This is a sample that favours compounds with a hit; in the whole collection about 2.5% have one here.
Cruzain inh Det = blocks cruzain activity in presence of Triton detergent. purified cruzain, Z-FR-AMC fluorescence, 0.01% Triton. Potency, µM, inactives show max response, negative = inhibition, hits mostly inhibitors. 0.43% of 200,000 active;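 further: plate controls were neutral wells for no effect and buffer without enzyme for full effect; nearly all actives have a fitted effect of over 40% in size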
Target sequence (P25779 123-467 limits assumed): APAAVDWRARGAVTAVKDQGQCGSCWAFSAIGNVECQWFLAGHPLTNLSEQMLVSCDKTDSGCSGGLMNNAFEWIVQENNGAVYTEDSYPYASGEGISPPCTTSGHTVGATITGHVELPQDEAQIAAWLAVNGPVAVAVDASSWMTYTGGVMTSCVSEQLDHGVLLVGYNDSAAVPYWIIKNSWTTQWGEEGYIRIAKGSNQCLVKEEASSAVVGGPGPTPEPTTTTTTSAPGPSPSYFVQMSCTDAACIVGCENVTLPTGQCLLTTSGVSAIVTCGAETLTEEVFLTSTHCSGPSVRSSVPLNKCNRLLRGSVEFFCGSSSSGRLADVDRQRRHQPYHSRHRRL
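Steps: dispense cruzain (1.5 nM final) in acetate buffer pH 5.5 with DTT and 0.01% Triton X-100; pin-transfer compounds; incubate 15 min RT; add Z-FR-AMC (2 uM final); read fluorescence every 30 s, using the 60 s intensity change.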
Cruzain noTriton = inhibitors of Trypanosoma cruzi cruzain without detergent; Potency, µM, for the others: max response, negative = inhibition, actives largely listed as inhibitors; P25779; purified cruzain, Z-FR-AMC fluorescence, no detergent; 2.3% of 200,000 active;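 further: plate controls were enzyme without inhibitor for no effect and buffer without enzyme for full effect; nearly all actives have a fitted effect of over 40% in size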
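Purified cruzain at 1.5 nM, pre-incubated 15 min with compound at room temperature in 100 mM sodium acetate pH 5.5, 5 mM DTT, 0.00005% Triton X-100. Reaction started with 2 uM Z-FR-AMC; AMC fluorescence increase over 60 s gives rate.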
* marks the source's active call; other numbers are inactive results; ? = inconclusive. The call rests on the fitted dose curve; in most records, active means well fitted curve in the direction sought with a large enough effect; inconclusive means small, poorly fitted or top-dose-only effect, or another doubt; inactive means no such curve, though single readings can be large; an effect the other way counts as inactive or inconclusive. Potency means the concentration at half of the fitted maximal effect.

SMILES | Cruzain inh Det | Cruzain noTriton
Cc1cc(C)c(Cn2cnc3nc4c(cc3c2=O)CCCC4)c(C)c1 | -2.0% | -0.9%
O=c1c2c3c(sc2ncn1Cc1ccc(F)cc1)CCC3 | -1.5% | 7.94µM*
O=C(NNC(=O)c1sc2cccc(Cl)c2c1Cl)Nc1ccccc1 | 2.1% | 10µM*
Cc1ccc2c(c1)c1c(c(=O)n(-c3cccc(Cl)c3)c(=O)n1CC(=O)NCCC1=CCCCC1)n2C | -0.9% | 3.2%
Cc1nn(-c2ccccc2)c(N2CCCC2)c1/C=N/NC(=O)c1cccc(S(=O)(=O)Nc2ccc(Cl)cc2)c1 | -6.4% | ?
CCCC(=O)OCc1cnc(C)c2oc(=O)c(C(=O)Nc3ccc(F)cc3C)cc12 | -0.4% | -2.4%
Cc1c(Cl)cccc1NC(=O)Nc1c[nH]c(=O)[nH]c1=O | 1.6% | 20µM*
CCCn1ccc2c(OCC(=O)NCc3ccccc3Cl)cccc2c1=O | -11.2% | -21.2%
S=C1NCCc2ccccc2C1c1ccccc1 (configuration not stated) | ? | 31.6µM*
Oc1cccc(Nc2nc(NCC3CCCO3)c3ccccc3n2)c1 (configuration not stated) | 17.8µM* | 12.6µM*
Cc1cccc(NC(=S)NNC(=O)COc2ccc(Cl)cc2Cl)c1 | -0.2% | ?
Cc1nn(-c2ccccc2)c(N2CCCC2)c1/C=N/NC(=O)c1cc(-c2ccccn2)nc2ccccc12 | -5.5% | 5.9%
Cn1c(N)c(C(=O)COC(=O)c2cc(-c3ccccc3)nc3ccccc23)c(=O)n(Cc2ccccc2)c1=O | -0.4% | 12.6µM*
O=c1c(CCc2ccccc2)nc2cncnc2n1Cc1ccccc1 | 2.8% | 3.16µM*
CC(C)CCNC(=O)c1ccc2nc(CCc3ccccc3)oc2c1 | 0.4% | -9.8%
Cc1cc(C)cc(NS(=O)(=O)c2ccc3c(c2)NC(=O)C(C)S3)c1 (configuration not stated) | -2.1% | -1.3%
COc1ccc(CCNC(=O)c2c(Nc3ccccc3C)sc(C(=O)c3ccccc3)c2N)cc1OC | -2.1% | ?
Cc1cccc(NC(=O)CSc2nnc(NC(=O)c3ccc(S(=O)(=O)N4CCOCC4)cc3)s2)c1C | -0.8% | -11.2%
CC1=NN(c2nc(-c3ccc(Cl)cc3)cs2)C(=O)C1 | -18.7% | 7.94µM*
C#CCOCCOCCOCCNc1nc(N2CCN(C(=O)[C@H]([C@@H](C)CC)n3cc(CCCN=C(N)N)nn3)CC2)nc(N2CCN(C(=O)[C@H](CCCCN)n3cc(CCCC)nn3)CC2)n1 | 25.1µM* | ?
CC1=Nc2cc(C(=O)NCCc3ccccc3)ccc2Sc2c(C)ccc(C)c21 | -3.9% | ?
CC(=O)Nc1ccc(-c2cc(-c3ccccc3)nc(-c3ccccc3)n2)cc1 | -2.5% | ?
O=c1c(O)c(-c2cc(O)c(O)c(O)c2)oc2cc(O)cc(O)c12 | ? | 12.6µM*
COc1ccccc1-c1nc(C#N)c(N2CCN(C(c3ccccc3)c3ccccc3)CC2)o1 | 25.1µM* | 7.94µM*
Cn1nnc2c(N3CCN(c4ccccc4Cl)CC3)ncnc21 | -0.3% | -7.4%
SMILES | Cruzain inh Det | Cruzain noTriton
CCOC(=O)c1[nH]c2ccc(F)cc2c1NC(=O)Nc1ccccc1OC | 1.4% | 7.94µM*
CCCn1c(=O)c2sccc2n2c(CCCC(=O)Nc3cccc(CC)c3)nnc12 | -1.6% | 13.1%
CCC1Oc2ccc(C)cc2N(CC(=O)NCCc2ccccc2)C1=O (configuration not stated) | -0.2% | -5.2%
COc1ccc2c(c1)C(=O)[C@@H](OC(=O)NCc1ccco1)[C@H](c1ccc(OC)c(Br)c1)O2 | -4.2% | -10.0%
O=C(CCn1c(=O)c2cccn2c2ccc(F)cc21)NCCc1ccccc1Cl | -0.2% | 4.8%
COc1cccc(CNC(=O)c2cnc(N3CCCC3)nc2C)c1 | -0.4% | -3.5%
Cc1ccc(NC(=O)CN2C(=O)COc3ccc(S(=O)(=O)N4CCCCCC4)cc32)cc1Cl | -1.4% | -16.6%
COc1ccc(-n2c(-c3ccc(C)cc3)cc3c2CC(C)(C)CC3=O)c(OC)c1 | -2.7% | -8.1%
O=C(NCc1ccccc1Br)C1CCCN(C(=O)N2CCOc3ccccc32)C1 (configuration not stated) | -4.0% | 7.4%
CSc1nnc2c3cc(C)ccc3n(Cc3ccccc3)c2n1 | ? | 25.1µM*
Cc1cc(C)c(NC(=O)c2cc3c(=O)n4ccccc4nc3n2C)c(C)c1 | -1.2% | -4.5%
Cc1c(C(=O)NCc2cccc(Br)c2)oc2ccc3c(c12)C(=O)CC(C)(C)O3 | -5.5% | -16.1%
COc1cccc(C(=O)Nc2nc(-c3nnn(-c4ccccc4C(F)(F)F)c3C)ns2)c1 | 3.0% | 2.3%
CC1CCCCN1S(=O)(=O)c1cc2c(=O)nc3ccccn3c2cc1Cl (configuration not stated) | 3.2% | -6.7%
COc1ccc(C2c3c(-c4ccccc4O)n[nH]c3C(=O)N2CCc2ccc(OC)c(OC)c2)cc1 (configuration not stated) | -5.0% | 5.9%
Cc1cccc(N=C2NC(=O)/C(=C\c3cccs3)S2)c1 | -7.0% | 31.6µM*
CCOc1ccc(NC(=O)C2CC(=O)NC(=Nc3ccc(Cl)c(Cl)c3)S2)cc1 (configuration not stated) | ? | 10µM*
COc1ccc(-c2noc(N3CCC(C(=O)N4CCN(c5cccc(OC)c5)CC4)CC3)n2)cc1 | 2.1% | 0.9%
COC(=O)c1ccc(CSc2nc3ccc(Cl)cc3[nH]2)o1 | 5.3% | -7.6%
CC(=O)c1c(C)[nH]c(C(=O)Nc2nc(-c3ccc(Cl)cc3)cs2)c1C | -8.2% | -11.2%
O=C(NCCc1ccc(Cl)cc1)c1ccc2c(c1)N(Cc1ccccc1)C(=O)CS2 | 0.3% | 31.6µM*
CCCSc1nc(-c2ccccc2)[nH]c1S(=O)(=O)c1ccc(C)cc1 | -10.9% | 0.5%
CCc1cccc(NC(=O)c2ccc3c(c2)c(C)c(C)n3Cc2ccc(F)cc2)c1 | 2.1% | 15.8µM*
Cc1cc(C(=O)CSc2nnnn2-c2ccccc2)c(C)n1-c1ccc2c(c1)OCO2 | -3.3% | 3.16µM*
CCCN1CCN(c2ncnc3sc(C(=O)Nc4ccc(N(CC)CC)cc4C)c(C)c23)CC1 | -1.5% | -22.0%
COc1ccc(-c2csc(NC(=O)COc3ccc(N(C)S(=O)(=O)c4ccc(C)cc4)cc3)n2)cc1 | 0.6% | 7.94µM*
Cc1ccc(Cl)cc1NC(=O)COC(=O)c1ccc(COc2ccc3c(C)cc(=O)oc3c2)cc1 | -1.4% | 7.94µM*
O=C(O)c1ccc(NC(=S)NC(NC(=O)c2ccco2)C(Cl)(Cl)Cl)cc1 (configuration not stated) | -5.4% | 9.3%
